Holding throughout (experiment): DAPPL (digital affinity profiling via proximity ligation, sequencing); 10 mM Tris-HCl pH 7.5, 50 mM NaCl, 1 mM DTT, 4% glycerol, room temperature, 30 min; GST-TFs on glutathione beads, 16-mer random dsDNA library, 0.1% formaldehyde crosslink after washing; high values mean tight binding
In one assay the target is T1, FLI1 (Homo sapiens, UniProt Q01543 1-452).
T1 sequence: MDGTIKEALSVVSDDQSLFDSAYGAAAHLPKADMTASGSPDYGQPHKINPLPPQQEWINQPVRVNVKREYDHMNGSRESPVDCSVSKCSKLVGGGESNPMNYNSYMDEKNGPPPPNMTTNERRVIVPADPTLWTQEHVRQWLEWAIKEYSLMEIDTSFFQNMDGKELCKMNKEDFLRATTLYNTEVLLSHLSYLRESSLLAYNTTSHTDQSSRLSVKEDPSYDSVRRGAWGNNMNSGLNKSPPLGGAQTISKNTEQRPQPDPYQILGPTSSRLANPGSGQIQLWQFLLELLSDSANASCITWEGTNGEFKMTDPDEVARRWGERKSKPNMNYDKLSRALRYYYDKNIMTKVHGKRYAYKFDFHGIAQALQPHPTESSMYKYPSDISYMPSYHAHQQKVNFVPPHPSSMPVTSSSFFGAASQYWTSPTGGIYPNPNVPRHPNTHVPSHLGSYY
Particulars: protein: recombinant; tags: N-terminal GST; dsDNA, one strand shown. The procedure, abridged: (§1)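 Each value of binding signal is a hexamer's read frequency for a factor divided by the same hexamer's frequency in the tag-only sample. Barcoded, bead-captured GST fusions of human transcription factors made in yeast were pooled with that sample and incubated with 200 nmole of a random double-stranded 16-mer DNA library in Tris/NaCl/DTT/glycerol buffer at room temperature for 30 min. Washing, 0.1% formaldehyde crosslinking, proximity ligation, PCR and Illumina NextSeq500 sequencing followed.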

The target of another assay is T2, ELK1 (Homo sapiens, UniProt P19419 1-428).
T2 sequence: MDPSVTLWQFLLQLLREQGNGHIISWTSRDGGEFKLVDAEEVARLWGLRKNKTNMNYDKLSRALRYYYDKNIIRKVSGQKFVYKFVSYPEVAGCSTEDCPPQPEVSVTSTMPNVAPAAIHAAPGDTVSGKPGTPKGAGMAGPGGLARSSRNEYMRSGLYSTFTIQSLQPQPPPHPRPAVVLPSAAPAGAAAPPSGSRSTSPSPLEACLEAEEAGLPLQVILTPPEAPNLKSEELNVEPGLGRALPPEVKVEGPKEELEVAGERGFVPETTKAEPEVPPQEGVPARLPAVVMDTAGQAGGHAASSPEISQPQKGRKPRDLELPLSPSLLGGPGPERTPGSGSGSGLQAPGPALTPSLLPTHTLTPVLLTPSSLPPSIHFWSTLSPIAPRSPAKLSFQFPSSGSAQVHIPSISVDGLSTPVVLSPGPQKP
Particulars: protein: recombinant; tags: N-terminal GST; dsDNA, one strand shown. A digest of the protocol: as §1

The next assay deals with T3, GABPA (Homo sapiens, UniProt Q06546 1-454).
T3 sequence: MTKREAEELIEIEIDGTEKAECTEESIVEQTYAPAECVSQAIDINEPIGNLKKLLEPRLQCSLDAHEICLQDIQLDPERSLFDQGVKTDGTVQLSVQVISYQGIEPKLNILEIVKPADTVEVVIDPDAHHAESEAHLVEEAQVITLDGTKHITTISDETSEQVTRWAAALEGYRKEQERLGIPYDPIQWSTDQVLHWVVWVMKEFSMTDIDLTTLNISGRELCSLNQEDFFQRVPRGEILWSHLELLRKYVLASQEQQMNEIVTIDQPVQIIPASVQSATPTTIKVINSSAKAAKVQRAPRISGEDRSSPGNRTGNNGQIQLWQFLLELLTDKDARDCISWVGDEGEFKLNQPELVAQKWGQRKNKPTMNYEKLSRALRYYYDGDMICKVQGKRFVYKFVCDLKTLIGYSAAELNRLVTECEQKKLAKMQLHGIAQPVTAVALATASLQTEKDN
Particulars: protein: recombinant; tags: N-terminal GST; dsDNA, one strand shown. A digest of the protocol: as §1

The target of the next assay is T4, ERG (Homo sapiens, UniProt P11308 1-479).
T4 sequence: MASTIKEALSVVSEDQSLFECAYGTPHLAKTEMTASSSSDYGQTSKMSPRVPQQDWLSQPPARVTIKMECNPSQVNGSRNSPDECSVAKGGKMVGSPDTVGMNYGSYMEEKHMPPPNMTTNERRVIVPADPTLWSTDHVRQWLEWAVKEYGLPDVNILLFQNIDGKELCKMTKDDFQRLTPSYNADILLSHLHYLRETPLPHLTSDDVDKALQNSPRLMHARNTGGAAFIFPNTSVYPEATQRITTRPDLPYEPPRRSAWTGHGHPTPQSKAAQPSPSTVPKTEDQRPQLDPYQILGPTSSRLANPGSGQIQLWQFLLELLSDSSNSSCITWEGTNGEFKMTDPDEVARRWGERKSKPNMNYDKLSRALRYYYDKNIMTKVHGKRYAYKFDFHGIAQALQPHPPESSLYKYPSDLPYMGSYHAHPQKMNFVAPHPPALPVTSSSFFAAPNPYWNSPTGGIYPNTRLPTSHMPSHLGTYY
Particulars: protein: recombinant; tags: N-terminal GST; dsDNA, one strand shown. A digest of the protocol:
as §1

Another assay addresses ELF1 (Homo sapiens, UniProt P32519 1-619). Particulars: protein: recombinant; tags: N-terminal GST; dsDNA, one strand shown. The procedure, abridged:
as §1

The target of the next assay is T5, EHF (Homo sapiens, UniProt Q9NZC4 1-300).
T5 sequence: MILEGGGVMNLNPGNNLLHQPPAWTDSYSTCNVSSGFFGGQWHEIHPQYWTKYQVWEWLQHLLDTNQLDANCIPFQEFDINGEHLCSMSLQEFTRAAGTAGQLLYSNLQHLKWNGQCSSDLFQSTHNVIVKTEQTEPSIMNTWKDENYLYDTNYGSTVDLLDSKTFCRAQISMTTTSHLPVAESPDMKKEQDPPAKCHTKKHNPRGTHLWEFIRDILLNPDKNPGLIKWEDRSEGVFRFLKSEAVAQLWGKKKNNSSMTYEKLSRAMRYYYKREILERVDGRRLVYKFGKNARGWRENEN
Particulars: protein: recombinant; tags: N-terminal GST; dsDNA, one strand shown. The procedure, abridged: as §1

The target in another assay is SPI1 (Homo sapiens, UniProt P17947 1-270). Particulars: protein: recombinant; tags: N-terminal GST; dsDNA, one strand shown. The procedure, abridged: as §1
The next assay deals with SPIB (Homo sapiens, UniProt Q01892 1-262). Particulars: protein: recombinant; tags: N-terminal GST; dsDNA, one strand shown. A digest of the protocol: as §1
The next assay addresses T6, ELK3 (Homo sapiens, UniProt P41970 1-407).
T6 sequence: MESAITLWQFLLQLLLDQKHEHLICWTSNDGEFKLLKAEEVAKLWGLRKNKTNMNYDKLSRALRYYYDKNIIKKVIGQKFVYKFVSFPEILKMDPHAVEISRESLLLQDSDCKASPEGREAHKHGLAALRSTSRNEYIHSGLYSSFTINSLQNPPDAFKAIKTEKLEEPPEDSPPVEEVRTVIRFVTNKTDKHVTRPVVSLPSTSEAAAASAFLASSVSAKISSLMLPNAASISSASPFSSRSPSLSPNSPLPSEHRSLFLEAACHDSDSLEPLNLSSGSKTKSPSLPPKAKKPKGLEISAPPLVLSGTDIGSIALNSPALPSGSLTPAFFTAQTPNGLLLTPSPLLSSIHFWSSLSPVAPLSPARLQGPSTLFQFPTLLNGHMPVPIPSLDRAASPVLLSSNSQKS
Conditions: protein: recombinant; tags: N-terminal GST; dsDNA, one strand shown. A digest of the protocol: as §1

Another assay addresses T7, FEV (Homo sapiens, UniProt Q99581 1-238).
T7 sequence: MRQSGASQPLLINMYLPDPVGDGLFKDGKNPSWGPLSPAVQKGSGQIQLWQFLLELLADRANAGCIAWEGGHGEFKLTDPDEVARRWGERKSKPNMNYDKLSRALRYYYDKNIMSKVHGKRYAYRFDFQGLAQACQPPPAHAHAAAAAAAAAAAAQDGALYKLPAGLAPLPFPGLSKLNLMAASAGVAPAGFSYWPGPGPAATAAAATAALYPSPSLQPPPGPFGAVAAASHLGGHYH
Conditions: protein: recombinant; tags: N-terminal GST; dsDNA, one strand shown. The procedure, abridged: as §1

A further assay has as its target ETV5 (Homo sapiens, UniProt P41161 1-510). Particulars: protein: recombinant; tags: N-terminal GST; dsDNA, one strand shown. A digest of the protocol:
as §1

The target in a further assay is HSF1 (Homo sapiens, UniProt Q00613 1-529). Conditions: protein: recombinant; tags: N-terminal GST; chain copies: 3; dsDNA, one strand shown. A digest of the protocol:
as §1

In the next assay the target is T8, SPIC (Homo sapiens, UniProt Q8N5J4 1-248).
T8 sequence: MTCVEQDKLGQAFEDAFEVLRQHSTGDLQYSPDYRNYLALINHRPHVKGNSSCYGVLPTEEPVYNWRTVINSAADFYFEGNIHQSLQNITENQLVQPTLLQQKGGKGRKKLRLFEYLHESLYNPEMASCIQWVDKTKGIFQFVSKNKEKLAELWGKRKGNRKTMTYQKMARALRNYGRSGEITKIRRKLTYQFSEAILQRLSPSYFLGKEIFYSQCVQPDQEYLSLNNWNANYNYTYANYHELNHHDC
Conditions: protein: recombinant; tags: N-terminal GST; dsDNA, one strand shown. A digest of the protocol:
as §1

The next assay concerns the target ELF4 (Homo sapiens, UniProt Q99607 1-663). Conditions: protein: recombinant; tags: N-terminal GST; dsDNA, one strand shown. A digest of the protocol:
as §1

The next assay deals with T9, ELK4 (Homo sapiens, UniProt P28324-2 1-405).
T9 sequence: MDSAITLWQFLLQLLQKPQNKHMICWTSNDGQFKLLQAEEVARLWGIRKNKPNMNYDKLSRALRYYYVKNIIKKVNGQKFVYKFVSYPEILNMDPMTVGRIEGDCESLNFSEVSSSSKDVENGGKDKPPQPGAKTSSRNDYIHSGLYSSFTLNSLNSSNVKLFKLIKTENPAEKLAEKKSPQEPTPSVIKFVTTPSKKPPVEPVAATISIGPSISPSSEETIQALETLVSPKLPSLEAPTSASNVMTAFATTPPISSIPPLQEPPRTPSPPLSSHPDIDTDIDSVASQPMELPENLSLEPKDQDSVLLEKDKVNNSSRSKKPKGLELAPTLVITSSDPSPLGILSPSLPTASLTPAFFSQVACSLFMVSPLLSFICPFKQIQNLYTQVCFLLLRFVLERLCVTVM
Particulars: protein: recombinant; tags: N-terminal GST; dsDNA, one strand shown. A digest of the protocol: as §1

The next assay concerns the target T10, ETV2 (Homo sapiens, UniProt O00321 1-342).
T10 sequence: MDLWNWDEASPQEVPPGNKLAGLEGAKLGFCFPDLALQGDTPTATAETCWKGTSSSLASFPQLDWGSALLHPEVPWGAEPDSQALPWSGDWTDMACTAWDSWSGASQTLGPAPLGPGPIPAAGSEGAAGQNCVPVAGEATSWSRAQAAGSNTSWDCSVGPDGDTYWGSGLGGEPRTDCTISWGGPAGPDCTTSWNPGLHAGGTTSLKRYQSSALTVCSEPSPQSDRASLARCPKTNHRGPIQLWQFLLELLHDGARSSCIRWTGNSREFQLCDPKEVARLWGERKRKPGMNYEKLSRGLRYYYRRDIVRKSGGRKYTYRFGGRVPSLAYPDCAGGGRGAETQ
Conditions: protein: recombinant; tags: N-terminal GST; dsDNA, one strand shown. The procedure, abridged: as §1

The next assay deals with T11, ELF3 (Homo sapiens, UniProt P78545 1-371).
T11 sequence: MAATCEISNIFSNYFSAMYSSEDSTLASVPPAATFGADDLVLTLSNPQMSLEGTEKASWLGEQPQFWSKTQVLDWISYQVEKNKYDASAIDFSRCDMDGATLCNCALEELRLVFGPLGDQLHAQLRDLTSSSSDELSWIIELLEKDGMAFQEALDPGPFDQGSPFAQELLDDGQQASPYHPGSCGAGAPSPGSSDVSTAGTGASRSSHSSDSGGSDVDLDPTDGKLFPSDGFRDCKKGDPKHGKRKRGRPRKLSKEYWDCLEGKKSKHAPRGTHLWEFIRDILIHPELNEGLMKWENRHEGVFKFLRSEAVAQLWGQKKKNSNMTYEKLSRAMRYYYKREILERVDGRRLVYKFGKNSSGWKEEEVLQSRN
Conditions: protein: recombinant; tags: N-terminal GST; dsDNA, one strand shown. The procedure, abridged: as §1

The next assay has as its target CRX (Homo sapiens, UniProt O43186 1-299). Conditions: protein: recombinant; tags: N-terminal GST; dsDNA, one strand shown. The procedure, abridged:
as §1

Another assay has as its target ETV1 (Homo sapiens, UniProt P50549 1-477). Conditions: protein: recombinant; tags: N-terminal GST; dsDNA, one strand shown. The procedure, abridged: as §1

SPIB, sequence (Q01892 whole entry): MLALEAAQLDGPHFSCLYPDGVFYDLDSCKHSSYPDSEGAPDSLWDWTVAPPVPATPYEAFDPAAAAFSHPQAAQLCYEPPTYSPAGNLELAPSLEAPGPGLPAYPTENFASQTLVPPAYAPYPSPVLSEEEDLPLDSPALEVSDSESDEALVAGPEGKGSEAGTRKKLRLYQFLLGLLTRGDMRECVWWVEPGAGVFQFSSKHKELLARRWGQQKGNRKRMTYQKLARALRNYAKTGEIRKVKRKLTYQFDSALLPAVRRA
ETV5, sequence (P41161 whole entry): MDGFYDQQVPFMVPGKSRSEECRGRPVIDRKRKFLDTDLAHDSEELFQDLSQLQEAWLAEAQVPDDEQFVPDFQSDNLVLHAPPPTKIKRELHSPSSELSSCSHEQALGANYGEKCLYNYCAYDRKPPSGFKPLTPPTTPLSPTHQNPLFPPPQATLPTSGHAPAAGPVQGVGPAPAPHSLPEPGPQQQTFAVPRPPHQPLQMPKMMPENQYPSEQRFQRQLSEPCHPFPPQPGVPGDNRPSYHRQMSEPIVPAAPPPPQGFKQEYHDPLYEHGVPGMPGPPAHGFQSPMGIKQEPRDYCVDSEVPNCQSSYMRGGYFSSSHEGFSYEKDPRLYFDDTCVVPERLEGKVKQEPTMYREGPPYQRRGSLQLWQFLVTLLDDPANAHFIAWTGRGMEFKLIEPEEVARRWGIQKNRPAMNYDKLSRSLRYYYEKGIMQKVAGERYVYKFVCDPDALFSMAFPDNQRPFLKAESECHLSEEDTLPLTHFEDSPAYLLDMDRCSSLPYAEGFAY
ELF4, sequence (Q99607 whole entry): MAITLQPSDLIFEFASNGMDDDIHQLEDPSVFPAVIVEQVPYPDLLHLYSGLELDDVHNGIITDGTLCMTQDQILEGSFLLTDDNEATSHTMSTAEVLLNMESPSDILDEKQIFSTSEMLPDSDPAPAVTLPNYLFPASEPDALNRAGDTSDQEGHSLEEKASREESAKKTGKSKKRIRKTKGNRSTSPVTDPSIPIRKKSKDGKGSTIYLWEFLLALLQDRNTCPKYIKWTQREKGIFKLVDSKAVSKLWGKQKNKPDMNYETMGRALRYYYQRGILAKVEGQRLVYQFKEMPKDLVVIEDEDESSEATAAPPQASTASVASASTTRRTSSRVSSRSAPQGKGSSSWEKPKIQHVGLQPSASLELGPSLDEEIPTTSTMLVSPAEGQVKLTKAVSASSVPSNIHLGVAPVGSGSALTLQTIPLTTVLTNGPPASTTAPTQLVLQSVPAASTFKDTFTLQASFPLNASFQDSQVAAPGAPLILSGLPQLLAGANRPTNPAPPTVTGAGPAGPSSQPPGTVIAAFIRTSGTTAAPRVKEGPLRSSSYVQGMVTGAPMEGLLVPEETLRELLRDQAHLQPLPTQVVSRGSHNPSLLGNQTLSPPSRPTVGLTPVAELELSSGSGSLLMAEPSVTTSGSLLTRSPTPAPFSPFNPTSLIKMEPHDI
HSF1, sequence (Q00613 whole entry): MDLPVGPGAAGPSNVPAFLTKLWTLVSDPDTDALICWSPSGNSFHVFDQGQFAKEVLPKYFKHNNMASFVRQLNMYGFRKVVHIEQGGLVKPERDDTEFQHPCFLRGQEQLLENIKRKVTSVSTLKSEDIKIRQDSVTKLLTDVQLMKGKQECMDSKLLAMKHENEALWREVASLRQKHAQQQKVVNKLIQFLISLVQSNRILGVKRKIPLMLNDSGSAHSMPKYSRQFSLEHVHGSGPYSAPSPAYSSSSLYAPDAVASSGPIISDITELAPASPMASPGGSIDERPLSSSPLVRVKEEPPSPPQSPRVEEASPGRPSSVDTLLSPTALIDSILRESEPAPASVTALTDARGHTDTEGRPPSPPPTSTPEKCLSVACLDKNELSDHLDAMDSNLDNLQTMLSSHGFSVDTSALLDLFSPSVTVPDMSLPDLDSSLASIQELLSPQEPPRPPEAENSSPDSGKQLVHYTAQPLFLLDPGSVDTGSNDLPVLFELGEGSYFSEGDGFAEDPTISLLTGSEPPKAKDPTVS
ETV1, sequence (P50549 whole entry): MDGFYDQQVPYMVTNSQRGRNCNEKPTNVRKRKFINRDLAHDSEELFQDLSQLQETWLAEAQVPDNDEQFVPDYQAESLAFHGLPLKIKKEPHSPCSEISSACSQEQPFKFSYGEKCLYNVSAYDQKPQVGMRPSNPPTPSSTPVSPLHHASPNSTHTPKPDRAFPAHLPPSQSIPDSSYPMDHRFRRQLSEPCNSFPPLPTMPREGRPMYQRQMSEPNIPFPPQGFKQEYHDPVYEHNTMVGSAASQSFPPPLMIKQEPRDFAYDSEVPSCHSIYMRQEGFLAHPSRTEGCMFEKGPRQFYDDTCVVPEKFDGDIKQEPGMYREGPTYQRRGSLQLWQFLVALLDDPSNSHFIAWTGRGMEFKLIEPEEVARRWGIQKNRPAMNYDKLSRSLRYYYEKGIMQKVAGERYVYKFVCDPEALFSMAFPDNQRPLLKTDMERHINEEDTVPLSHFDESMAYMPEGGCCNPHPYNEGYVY
CRX, sequence (O43186 whole entry): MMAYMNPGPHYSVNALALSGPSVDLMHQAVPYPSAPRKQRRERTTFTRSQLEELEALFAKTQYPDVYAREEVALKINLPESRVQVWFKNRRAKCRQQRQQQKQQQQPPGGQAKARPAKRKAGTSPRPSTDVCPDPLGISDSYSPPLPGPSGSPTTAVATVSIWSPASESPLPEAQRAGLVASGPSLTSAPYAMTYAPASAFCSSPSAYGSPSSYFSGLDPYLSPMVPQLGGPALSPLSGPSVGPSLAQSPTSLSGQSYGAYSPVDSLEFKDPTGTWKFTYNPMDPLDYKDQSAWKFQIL
ELF1, sequence (P32519 whole entry): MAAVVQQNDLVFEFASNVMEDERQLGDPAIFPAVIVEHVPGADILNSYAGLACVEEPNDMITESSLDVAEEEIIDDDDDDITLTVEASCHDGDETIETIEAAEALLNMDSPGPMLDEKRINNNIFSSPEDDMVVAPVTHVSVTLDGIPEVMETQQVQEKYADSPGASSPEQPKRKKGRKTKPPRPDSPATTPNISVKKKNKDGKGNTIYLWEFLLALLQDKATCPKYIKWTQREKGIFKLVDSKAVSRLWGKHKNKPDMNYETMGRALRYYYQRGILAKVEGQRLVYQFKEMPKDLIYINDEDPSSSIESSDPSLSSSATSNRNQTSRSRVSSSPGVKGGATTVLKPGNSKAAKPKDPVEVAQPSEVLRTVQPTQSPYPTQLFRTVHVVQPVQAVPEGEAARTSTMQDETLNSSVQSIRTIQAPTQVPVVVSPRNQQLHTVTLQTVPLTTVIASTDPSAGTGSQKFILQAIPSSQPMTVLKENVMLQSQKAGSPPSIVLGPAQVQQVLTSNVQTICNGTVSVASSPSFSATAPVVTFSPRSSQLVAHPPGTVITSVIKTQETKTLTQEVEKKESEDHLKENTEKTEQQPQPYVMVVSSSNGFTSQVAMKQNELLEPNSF

For the sequence ATGTAT, the binding signal with FLI1 was 1.34 fold enrichment (6-mer frequency, TF over GST control); in the assay with ELK1 it was 1.32 fold enrichment (6-mer frequency, TF over GST control); with GABPA, 1.27 fold enrichment (6-mer frequency, TF over GST control); with ERG it was 1.35 fold enrichment (6-mer frequency, TF over GST control); in the assay with ELF1, 1.3 fold enrichment (6-mer frequency, TF over GST control); with EHF, 1.28 fold enrichment (6-mer frequency, TF over GST control). In addition, the binding signal with SPI1 was 1.28 fold enrichment (6-mer frequency, TF over GST control); with SPIB, 1.32 fold enrichment (6-mer frequency, TF over GST control); with ELK3, 1.36 fold enrichment (6-mer frequency, TF over GST control); with FEV it was 1.31 fold enrichment (6-mer frequency, TF over GST control); in the assay with ETV5, 1.33 fold enrichment (6-mer frequency, TF over GST control); in the assay with HSF1, 1.18 fold enrichment (6-mer frequency, TF over GST control). The binding signal was 1.25 fold enrichment (6-mer frequency, TF over GST control) with SPIC; 1.43 fold enrichment (6-mer frequency, TF over GST control) with ELF4; 1.57 fold enrichment (6-mer frequency, TF over GST control) with ELK4; 1.3 fold enrichment (6-mer frequency, TF over GST control) with ETV2; 1.35 fold enrichment (6-mer frequency, TF over GST control) in the assay with ELF3; 1.24 fold enrichment (6-mer frequency, TF over GST control) with CRX. Also, the binding signal with ETV1 is 1.42 fold enrichment (6-mer frequency, TF over GST control).

These data come from publication PMC7862700, “An all-to-all approach to the identification of sequence-specific readers for epigenetic DNA modifications on cytosine”.
